Shown are actives, neighbours in structure and some others; about 9.3% of the full set was active somewhere.
Rab9 promoter act – activates the Rab9 promoter | Potency, µM (series often up to 9.22 µM), hits mostly activators | 320,000 tested, 2.8% active | Huh7 Rab9 promoter-luciferase reporter, luminescence, 24 h; further: nearly all actives have a fitted effect of over 60% in size
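Luminescence from Amplite-detected luciferase (10 minutes, ambient) reports Rab9 promoter activation. Before that, stable Rab9-luciferase Huh7 cells (1500/well, reduced-serum OP-MEM I plus 10% FBS) were exposed to compound for 24 hours at 37C.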
NPC1 promoter act – NPC1 promoter activation; Huh7 NPC1 promoter luciferase reporter, 24 h; Potency, µM (titrated, usually from 9.22 µM), most hits filed as activators; 320,000 tested, 2.4% active; AID 485313; further: nearly all actives have a fitted effect of over 60% in size
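Huh7 reporter cells (NPC1 promoter driving luciferase) are dosed with compound for 24 h at 37 °C, 5% CO2; luciferase detection reagent is then added and luminescence measured after 10 min at ambient temperature.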
FLuc modulator – counter-screen for miR-21 project: firefly luciferase inhibitors or activators | P08659 | purified FLuc, Km substrates, luminescence inhibition | Potency, µM (top dose mostly 57.5 µM), usual class: inhibitors | 360,000 tested, 6.9% active | AID 588342; further: nearly all actives have a fitted effect of over 55% in size
Target sequence (P08659 whole entry, looked up): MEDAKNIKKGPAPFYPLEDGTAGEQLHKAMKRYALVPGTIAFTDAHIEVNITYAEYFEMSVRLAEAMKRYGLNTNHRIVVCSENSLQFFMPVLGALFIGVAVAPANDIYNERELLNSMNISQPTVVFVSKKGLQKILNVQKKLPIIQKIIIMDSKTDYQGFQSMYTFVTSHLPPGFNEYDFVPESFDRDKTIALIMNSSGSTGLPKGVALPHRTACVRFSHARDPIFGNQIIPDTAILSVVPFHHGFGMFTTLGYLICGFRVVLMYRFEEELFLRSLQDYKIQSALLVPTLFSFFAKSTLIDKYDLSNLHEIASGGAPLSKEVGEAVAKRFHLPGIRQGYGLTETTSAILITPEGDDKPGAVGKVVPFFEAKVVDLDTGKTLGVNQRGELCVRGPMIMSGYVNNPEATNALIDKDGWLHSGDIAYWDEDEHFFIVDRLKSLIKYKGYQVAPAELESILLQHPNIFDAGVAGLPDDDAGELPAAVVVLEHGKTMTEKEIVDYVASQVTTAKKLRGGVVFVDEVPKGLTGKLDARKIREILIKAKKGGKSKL
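Purified P. pyralis luciferase (10nM final) with 10uM D-luciferin and 10uM ATP (Km levels) in 50mM Tris acetate pH 7.5, 10mM Mg acetate, 0.01% Tween-20, 0.05% BSA; qHTS 6-point titration, ~60 µM downward; luminescence read.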
ELG1 genotox – induces genotoxicity in HEK293T cells with luciferase-tagged ELG1. HEK293T ELG1-luciferase reporter, luminescence, 16 h. Potency, µM (series often up to 46 µM), actives largely listed as activators. 330,000 tested, 1.3% active; further: nearly all actives have a fitted effect of over 60% in size
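DMSO vehicle served as control against compound-treated ELG1-luciferase HEK293T cells; exposure lasted 16 hr at 37 °C and 5% CO2, followed by ONE-Glo luminescence detection after 30 min.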
SMN2 splice up – enhancers of SMN2 splice variant expression; 210,000 tested, 2.8% active; Potency, µM (highest dose often 46.1 µM), actives largely listed as activators; HEK293 SMN2-luciferase splicing reporter, luminescence, 30-36 h; further: nearly all actives have a fitted effect of over 55% in size
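HEK293 cells carry an SMN2 […]–luciferase reporter in which exon 7 inclusion puts luciferase in frame. Cells were plated 10-12 h before compound addition, then incubated 30-36 h at 37C. ONE-Glo luminescence was read; sodium butyrate at 4.5 mM final served as control.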
ELG1 repair inh – blocks ELG1-dependent DNA repair in HEK293T cells; 330,000 tested, 2.3% active; Potency, µM (doses to about 46.1 µM), hits mostly inhibitors; HEK293T ELG1-luciferase reporter, luminescence, 16 h; DNA damage induced by 5-fluorouridine; AID 504467; further: nearly all actives have a fitted effect of over 55% in size
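Reporter activity after DNA damage by 5-fluorouridine is monitored. Compound-treated cells incubate 16 hr at 37 °C, then ONE-Glo is added for 30 min before luminescence reading.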
A number is an active result; n = inactive; u = inconclusive; x = not tested or not shown; [ ] = remark or other dose. The call rests on the fitted dose curve; in most records, active means well fitted curve in the direction sought with a large enough effect; inconclusive means small, poorly fitted or top-dose-only effect, or another doubt; inactive means no such curve, though single readings can be large; an effect the other way counts as inactive or inconclusive.

SMILES	Rab9 promoter act	NPC1 promoter act	FLuc modulator	ELG1 genotox	SMN2 splice up	ELG1 repair inh
CC(=O)Nc1ccc(/C=C/c2ccc3cccc([N+](=O)[O-])c3n2)cc1	n	n	u	n	x	n
Cc1cc(NC(=O)NC(=O)c2cccc(OC(F)(F)C(F)F)c2)n[nH]1	2.24µM	2.51µM	n	u	5.62µM	u
Cc1cc(C(=O)CSc2ncnc3ccccc23)c(C)n1C1CC1	n	n	u	n	x	u
Cc1nc2ccc(NC(=O)c3ccc(Br)o3)cc2s1	2.51µM	2.82µM	15.1µM	n	11.2µM	u
c1ccc(-c2nc(NCC3CCCO3)c3ccccc3n2)nc1 (configuration not stated)	n	n	n	n	n	18.4µM
COc1cc2[nH]c(=O)n(Cc3ccc(C(=O)N4CCN(c5cc(Cl)ccc5C)CC4)cc3)c(=O)c2cc1OC	x	x	n	x	n	x
CCCc1cc(=O)n(-c2nc3ccccc3s2)[nH]1	n	n	u	n	x	21µM
COc1ccccc1NC(=O)/C=C1\NC(=O)CS1	n	n	n	n	n	n
CSC1=NC2(CCN(C(=O)NC3CCCCC3)CC2)N=C1c1ccc(C)c(C)c1	x	x	n	x	x	x
O=C1N[C@H](Cc2ccccc2)COC(=O)[C@@H](Cc2ccc(F)cc2)C/C=C\C[C@H]1CC(=O)N(CCO)Cc1ccccc1	x	x	x	n	x	u
Cc1ccc(C(=O)Nn2cnnc2)cc1	n	n	n	n	x	n
CCc1ccc2c(CN(C)Cc3ccccc3OC)cc(=O)oc2c1	n	n	16.9µM	n	x	u
C=CCOC(=O)C(=O)/C=C/c1ccc2c(c1)Cc1ccccc1-2	n	n	10.7µM	n	x	u
COc1cc(/C=C2/SC(=S)N(CC(=O)O)C2=O)ccc1OC(=O)c1cccs1	n	n	4.8µM	n	x	n
CCCc1nn2c(C)c(-c3ccccc3)nc2s1	x	x	1.5µM	x	n	x
Cc1ccc(-c2c[n+](CC(=O)Nc3c(C)cccc3C)c3n2CCC3)cc1	n	n	n	n	x	u
CCCC(=O)N(CC(=O)Nc1sc(C)c(C)c1C(N)=O)Cc1ccccc1	n	n	n	n	x	u
C/C(=N\NC(=O)c1cccc(Br)c1)c1cccc(NC(=O)c2ccc(C)o2)c1	n	n	16.9µM	n	n	u
Cc1ccc(/C=N/NC(=O)c2ccco2)cc1	1.4µM	1.8µM	3.8µM	u	x	u
CC(C)(C)c1ccc(C(=O)NCC(=O)N2CCCCCC2)cc1	n	n	u	n	x	u
CCOc1ccccc1N1CC(O)=C(c2nc3ccccc3s2)C1=N	n	n	n	n	n	16µM
NS(=O)(=O)c1ccc(N=Cc2c(O)c3ccccc3oc2=O)cc1	n	n	n	n	n	n
CN(C(=O)C1CCC(=O)N(Cc2cccc(F)c2)C1)C1CCCCC1 (configuration not stated)	2.5µM	3.2µM	17µM	u	x	u
COc1c(C(=O)Nc2nnc(C3CC3)s2)csc1Cl	3.98µM	4.47µM	u	u	x	u
CCOC(=O)c1sc2ncn(CC(=O)Nc3ccc(N(C)C)cc3)c(=O)c2c1C	x	x	n	x	n	x
SMILES	Rab9 promoter act	NPC1 promoter act	FLuc modulator	ELG1 genotox	SMN2 splice up	ELG1 repair inh
COc1cccc(N2CCN(C(=O)C3CCCN(c4ncnc5c4nc4n5CCCCC4)C3)CC2)c1 (configuration not stated)	n	n	n	n	x	3.3µM
COc1ccc(C2=Nn3c(nc4sc(C(=O)Nc5cccc(C)c5)c(C)c4c3=O)SC2)cc1	x	x	n	x	x	x
Cc1cccc(-c2cc(NC(=O)c3ccccc3C)n(-c3ccccc3)n2)c1	x	x	11µM	x	x	x
CN(Cc1ccccc1)c1ncnc2c1nc1n2CCCC1	x	x	n	x	x	x
Cc1ccc(/C=C/C(=O)N2CCC(Cc3ccccc3)CC2)cc1	n	n	21.3µM	n	n[1.84 µM]	n
CC(=O)Nc1ccc(S(=O)(=O)Nc2nnc(CC(C)(C)C)s2)cc1	n	n	n	n	x	n
CCCc1nn(C)c(C(=O)Nc2cccc(C)c2)c1Cl	u	u	17µM	u	n	u
Oc1ccc(N=C/C=C/c2ccc(Br)cc2)cc1-c1nc2ccccc2s1	u	3.2µM	7.6µM	u	n[1.84 µM]	u
CC1CCCCN1C(=O)CSc1nnc(-c2ccco2)o1 (configuration not stated)	2µM	1.78µM	15.1µM	20.6µM	x	u
CCc1ccc2nc(SCC(=O)N3CC(=O)Nc4ccccc43)c(C#N)cc2c1	n	n	n	n	n	u
Cc1ccccc1NC(=O)c1cccc(C(F)(F)F)c1	n	n	n	n	n	n
Cc1ccc2oc(-c3ccco3)cc(=O)c2c1	2.8µM	u	9.5µM	21µM	u	u
